The panel holds about 83,000 compounds, 20% with a hit somewhere; the sample as a whole holds those more often.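 In brief: 96-well plates, 48 h treatment, single concentration, percent growth endpoint.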 The source made the active and inactive calls. Rule for the calls: active = growth percent below 10; inactive = the rest.
Columns and labels:
Assay in all cases: NCI-60 one-dose screen, 48 h (100 = growth as untreated, 0 = no growth, -100 = all killed)
Settings in all cases: 10 µM unless noted
[1] = system: T-47D breast
[2] = system: BT-549 breast
[3] = system: MDA-MB-435 melanoma
[4] = system: SW-620 colon
[5] = system: MCF7 breast
[6] = system: HCT-116 colon
[7] = system: HCC-2998 colon
[8] = system: KM12 colon

Measured: growth

CN(C)c1ncc(/C=C2\SC(=S)N(Cc3ccccc3Cl)C2=O)s1
inactive: [1] 96.9% | [2] 102% | [3] 103% | [4] 82.6% | [5] 92.1% | [6] 40.5% | [7] 102% | [8] 97.5%

NC(=O)c1c(NC(=O)c2cccc(C(F)(F)F)c2F)sc2c1CCC(=O)C2
active: [4] 2.94% | [5] 6.11% | [6] 7.49% | [8] 7.39%
inactive: [1] 11.8% | [2] 11.4% | [3] 12.3% | [7] 44.1%

COC[C@@]1(C)CC[C@]2(C)CC[C@]3(C)C(=CC[C@@H]4[C@@]5(C)CCCNC(C)(C)[C@@H]5CC[C@]43C)C2C1 (some centres undefined)
inactive: [1] 70.5% | [2] 87.4% | [3] 44.2% | [4] 53.2% | [5] 23.9% | [6] 40.1% | [7] 58.8% | [8] 61.4%

COc1ccc(CCN2C(=O)CSC2=S)cc1OC
inactive: [1] 52.7% | [2] 110% | [3] 93.6% | [4] 57.9% | [5] 29.3% | [6] 99.6% | [7] 111% | [8] 16.6%

C=CCn1c(SCC(=O)Nc2cccc(C(=O)/C=C/c3ccc(OC)c(OC)c3)c2)nc2ccccc2c1=O
inactive: [1] 79.9% | [2] 97.7% | [3] 101% | [4] 74.4% | [5] 45.4% | [6] 55.6% | [7] 100% | [8] 91.8%

CN1C(=O)N(C)C2Nn3c(s/c(=C\c4ccccn4)c3=O)=NC21 (centres undefined)
inactive: [1] 102% | [2] 103% | [3] 99.2% | [4] 105% | [5] 89.3% | [6] 100% | [7] 109% | [8] 106%

Nc1ccc(-c2nnc(SCc3ccc(O)c4ncccc34)o2)cc1
inactive: [7] 14.3%
active: [1] -19.7% | [2] -11.7% | [3] 7.57% | [4] 5.51% | [5] 2.52% | [6] 0.176% | [8] 0.48%

Cc1ccc(S(=O)(=O)N/N=C/c2cn(-c3ccc(F)cc3)nc2-c2ccc(S(C)(=O)=O)cc2)cc1
inactive: [1] 98.5% | [2] 105% | [3] 100% | [4] 103% | [5] 95.7% | [6] 107% | [7] 108% | [8] 102%

COc1cc2c3c(n(CCCN4CCC[C@H]4C(N)=O)c(=O)c2cc1OC)-c1cc2c(cc1C3=O)OCO2
active: [1] -11.4% | [5] -0.242% | [6] 5.37%
inactive: [2] 27.3% | [3] 31.8% | [4] 19.7% | [7] 30.5% | [8] 26.1%

Cn1cc(-c2nnc(N)nc2-c2cn(C)c3ccc(F)cc23)c2cc(F)ccc21
inactive: [1] 69.1% | [2] 99.8% | [3] 101% | [4] 102% | [5] 87.2% | [6] 92.7% | [7] 104% | [8] 90.8%

COc1ccc(-c2nn(-c3ccccc3)cc2/C=C/C(=O)c2ccc(NC(=O)CCCCCCC(=O)NO)cc2)cc1
inactive: [1] 103% | [2] 105% | [3] 104% | [4] 111% | [5] 94.2% | [6] 95.5% | [7] 108% | [8] 95.9%

CCCCCCCCCC[C@@H](C)[C@@H]1CC(=O)N[C@H]([C@@H](C)O)C(=O)N[C@@H](C)C(=O)N[C@H](C)C(=O)N[C@@H](CCC(N)=O)C(=O)N[C@H](Cc2ccc(O)cc2)C(=O)N[C@@H](C(C)CC)C(=O)O1 (some centres undefined)
inactive: [1] 28% | [2] 72.1% | [3] 75.3% | [4] 81.9% | [5] 38.9% | [6] 64.6% | [7] 68.3% | [8] 81.4%

NC(N)=NS(=O)(=O)c1ccc(N=NC2C(=O)NN(c3ccccc3)C2=O)cc1 (centres undefined)
inactive: [1] 95.8% | [2] 107% | [3] 101% | [4] 100% | [5] 93.2% | [6] 97.3% | [7] 103% | [8] 103%

COc1ccc(OC)c([C@H]2c3[nH]c4ccccc4c3C[C@H]3C(=O)N(CCCCCCC(=O)NO)CC(=O)N23)c1
inactive: [1] 65% | [2] 107% | [3] 85% | [4] 72.5% | [5] 72.2% | [6] 66.8% | [7] 99.9% | [8] 91.7%

COc1ccc(N2C(=O)c3cc(OC)c(OC)cc3NC2SCc2ccccc2)cc1 (centres undefined)
inactive: [1] 98.5% | [2] 106% | [3] 107% | [4] 114% | [5] 96.3% | [6] 100% | [7] 121% | [8] 108%

COc1ccc(CCN2C(=O)/C(=C/c3nc(CO)cs3)SC2=S)cc1
inactive: [1] 76.4% | [2] 97.1% | [3] 96% | [4] 93.7% | [5] 16% | [6] 59.9% | [7] 107% | [8] 17.8%

CCNC(=O)Oc1ccc(/C(=C(/C)c2ccc(Cl)cc2)c2ccc(OCCN(C)C)cc2)cc1
inactive: [1] 54.8% | [2] 77% | [3] 91.6% | [4] 82.2% | [5] 18.1% | [6] 43% | [7] 81.2% | [8] 89.8%

COc1ccc(-c2cc(-c3cccc4ccccc34)n3c(n2)nc2ccccc23)cc1
inactive: [1] 24.2% | [2] 69.9% | [3] 53.4% | [4] 40.6% | [5] 19.6% | [6] 37.9% | [7] 88.3% | [8] 62.4%

O=C(CSc1nnc(-c2ccc(Cl)cc2)n1-c1ccccc1)Nc1ccc(F)cc1
inactive: [1] 80.4% | [2] 93.2% | [3] 92.9% | [4] 82.3% | [5] 81.6% | [6] 46% | [7] 100% | [8] 82.4%

Cc1cn(-c2cc(NC(=O)c3cncc(C#Cc4cnc5ccc(O[C@@H]6CCOC6)nn45)c3)cc(C(F)(F)F)c2)cn1
active: [1] -28.6% | [2] -96% | [3] -83.1% | [4] 6.01% | [5] -52% | [6] -95.7% | [7] -13.7% | [8] -21.5%

CCNCCCn1c2c(c3cc(OC)c(OC)cc3c1=O)C(=O)c1cc(OC)cnc1-2
active: [1] -0.933% | [5] 8.05% | [6] 0.589%
inactive: [2] 27.3% | [3] 38% | [4] 37.1% | [7] 43.4% | [8] 45.4%

Cc1cc(O)c(=O)cc2c1C[C@H]1CC(C)(C)/C=C/C[C@]3(C)Oc4cc(=O)c(O)cc(C)c4C[C@H]3C[C@H](O)[C@@]1(C)O2
active: [1] -2.55% | [2] 1.87% | [5] 7.16%
inactive: [3] 15.7% | [4] 15.1% | [6] 11.3% | [7] 30.8% | [8] 23.6%

CN1CCN(Cc2ccc(NC(=O)c3cncc(C#Cc4[nH]nc5ncncc45)c3)cc2C(F)(F)F)CC1
inactive: [1] 39.2% | [2] 118% | [3] 38.9% | [4] 31.6% | [5] 46% | [6] 17.7% | [7] 44.3% | [8] 10.5%

O=C1[C@H]2Cc3c([nH]c4ccccc34)[C@H](c3ccc(Cl)cc3)N2C(=O)CN1C1CCN(Cc2c(Cl)cccc2Cl)CC1
inactive: [1] 62.5% | [2] 91.6% | [3] 77% | [4] 77% | [5] 19.1% | [6] 37.8% | [7] 44.1% | [8] 72.5%

Cc1ccc(/C=C/c2nn3c(-c4ccco4)nnc3s2)cc1
inactive: [1] 92.9% | [2] 99.2% | [3] 97.1% | [4] 102% | [5] 89.5% | [6] 112% | [7] 114% | [8] 103%

Clc1ccc(-c2nc3ccc(/C(=N\N=C\c4ccccc4)c4ccccc4)cc3[nH]2)cc1
inactive: [1] 70.7% | [2] 92.5% | [3] 88.9% | [4] 91.2% | [5] 78.3% | [6] 84.5% | [7] 103% | [8] 82.3%

CCOc1ccc2nc(NC(=O)Nc3ccccc3C)sc2c1
inactive: [1] 47.7% | [2] 53.8% | [4] 29.2% | [5] 27.7% | [6] 39.8% | [7] 81.4% | [8] 40.7%
active: [3] -11.1%

COc1ccccc1N1CCN(C2=NN=C(c3cccc(Cl)c3)c3ccccc3C2)CC1
inactive: [1] 52.5% | [2] 50.5% | [4] 20.9% | [5] 17.4%
active: [3] -3.46% | [6] 7.98% | [7] 8.13% | [8] 6.16%

From PubChem BioAssay (NCI)
